Data on three compounds can be found in PubChem BioAssay (EPA / NIEHS).

Broadly, the AC50 is the concentration giving half of the maximal activity seen.

The structures appear in SMILES notation. Activity calls are given as the source filed them. The calls were made as follows: active = hit-call score of the fitted dose curve at least 0.9, where 1 is the maximum; inactive = score below 0.9.

Conditions in all cases: mRNA level, 48 h; actives raise or lower the signal
Read-out in assay [1]: Cytochrome P450 7A1 (Homo sapiens) (UniProt P22680)
Description: LTEA_HepaRG_CYP7A1: Life Technologies and Expression Analysis (LTEA) Assay for Cytochrome P450 7A1 (CYP7A1) using HepaRG (AID 2283496). An outline of the steps:
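HepaRG cells plated 48 h, then switched to serum-free induction medium and exposed in duplicate for 48 h to 8-point half-log series from 100 uM in 0.5% DMSO. CYP7A1 mRNA by qRT-PCR (TaqMan), normalized to ACTB/GAPDH/POLR2A; bidirectional fit versus DMSO.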

Read-out in assay [2]: Glutathione S-Transferase (GSTA2), GSTA2 (gene 2939)
Description: LTEA_HepaRG_GSTA2: Life Technologies and Expression Analysis (LTEA) Assay for Glutathione S-Transferase (GSTA2) using HepaRG (AID 2283497). An outline of the steps: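 Human HepaRG cells, plated 48 h, then exposed in serum-free induction medium for 48 h to eight half-log concentrations up to 100 uM in 0.5% DMSO, duplicate. GSTA2 mRNA by qRT-PCR, normalized to ACTB/GAPDH/POLR2A; bidirectional fit versus DMSO.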

Read-out in assay [3]: Glutamate-cysteine ligase catalytic (GCLC), GCLC (gene 2729)
The assay can be described thus: LTEA_HepaRG_GCLC: Life Technologies and Expression Analysis (LTEA) Assay for Glutamate-cysteine ligase catalytic (GCLC) using HepaRG (AID 2283498). The essentials:
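Differentiated human HepaRG cells, plated 48 h then switched to serum-free induction medium, were exposed in duplicate for 48 h to 8 half-log concentrations topping at 100 uM in 0.5% DMSO. GCLC mRNA was quantified by qRT-PCR against ACTB, GAPDH and POLR2A.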

Read-out in assay [4]: growth arrest and DNA damage 45 (GADD45G), GADD45G (gene 10912)
Description: LTEA_HepaRG_GADD45G: Life Technologies and Expression Analysis (LTEA) Assay for growth arrest and DNA damage 45 (GADD45G) using HepaRG (AID 2283499). An outline of the steps: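 Differentiated human HepaRG cells in serum-free induction medium were exposed for 48 h to 8 half-log concentrations up to 100 uM in 0.5% DMSO, in duplicate. GADD45G mRNA was measured by TaqMan qRT-PCR, normalised to ACTB, GAPDH and POLR2A, and fitted bidirectionally against DMSO.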

Read-out in assay [5]: Glutamate-cysteine ligase regulatory (GCLM), GCLM (gene 2730)
Description: LTEA_HepaRG_GCLM: Life Technologies and Expression Analysis (LTEA) Assay for Glutamate-cysteine ligase regulatory (GCLM) using HepaRG (AID 2283500). The essentials: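 Differentiated HepaRG cells exposed 48 h in serum-free induction medium to eight half-log concentrations up to 100 uM (0.5% DMSO). GCLM mRNA by TaqMan qRT-PCR, normalized to ACTB, GAPDH and POLR2A; bidirectional fit versus DMSO.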

Read-out in assay [6]: Glutathione S-transferase M3 (GSTM3), GSTM3 (gene 2947)
Description: LTEA_HepaRG_GSTM3: Life Technologies and Expression Analysis (LTEA) Assay for Glutathione S-transferase M3 (GSTM3) using HepaRG (AID 2283501). An outline of the steps: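 Differentiated HepaRG cells in serum-free induction medium were exposed in duplicate for 48 h to 8 half-log concentrations up to 100 uM in 0.5% DMSO. GSTM3 mRNA was measured by TaqMan qRT-PCR, normalized to ACTB/GAPDH/POLR2A, and fitted bidirectionally versus DMSO.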

Read-out in assay [7]: Heat shock 70 kDa protein 1 (HSPA1A), gene 3303
The assay can be described thus: LTEA_HepaRG_HSPA1A: Life Technologies and Expression Analysis (LTEA) Assay for Heat shock 70 kDa protein 1 (HSPA1A) using HepaRG (AID 2283502). The essentials:
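Human HepaRG cells in serum-free induction medium were exposed in duplicate for 48 h to 8 half-log concentrations, highest 100 uM, in 0.5% DMSO. HSPA1A mRNA read by TaqMan qRT-PCR, normalized to ACTB, GAPDH, POLR2A, fitted bidirectionally against DMSO.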

Read-out in assay [8]: Hypoxia-inducible factor 1-alpha (Homo sapiens) (UniProt Q16665)
Description: LTEA_HepaRG_HIF1A: Life Technologies and Expression Analysis (LTEA) Assay for Hypoxia-inducible factor 1 (HIF1A) Trancription factor using HepaRG (AID 2283503). The essentials: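 Differentiated HepaRG cells in serum-free induction medium exposed 48 h, in duplicate, to 8-point half-log series from 100 uM in 0.5% DMSO. HIF1A mRNA measured by TaqMan qRT-PCR, normalized to ACTB/GAPDH/POLR2A, fitted bidirectionally versus DMSO.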

Read-out in assay [9]: 3-Hydroxy-3-Methylglutaryl-CoA Synthase 2 (HMGCS2), HMGCS2 (gene 3158)
Description: LTEA_HepaRG_HMGCS2: Life Technologies and Expression Analysis (LTEA) Assay for 3-Hydroxy-3-Methylglutaryl-CoA Synthase 2 (HMGCS2) using HepaRG (AID 2283504). An outline of the steps: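 Differentiated human HepaRG cells were exposed in duplicate for 48 h in serum-free induction medium to eight concentrations (top 100 uM, half-log steps, 0.5% DMSO). HMGCS2 mRNA was quantified by TaqMan qRT-PCR, normalised to ACTB, GAPDH and POLR2A, then fitted bidirectionally against DMSO.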

Read-out in assay [10]: HGF (gene 3082)
The assay can be described thus: LTEA_HepaRG_HGF: Life Technologies and Expression Analysis (LTEA) Assay for Hepatocyte Growth Facto (HGF) using HepaRG (AID 2283505). The essentials:
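Differentiated human HepaRG cells in serum-free induction medium were exposed in duplicate for 48 h to eight concentrations (top 100 uM, half-log steps, 0.5% DMSO). HGF mRNA was quantified by qRT-PCR, normalized to ACTB, GAPDH and POLR2A.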

Read-out in assay [11]: Insulin Like Growth Factor 1 (IGF1), IGF1 (gene 3479)
Description: LTEA_HepaRG_IGF1: Life Technologies and Expression Analysis (LTEA) Assay for Insulin Like Growth Factor 1 (IGF1) using HepaRG (AID 2283506). An outline of the steps: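 Differentiated HepaRG cells in serum-free induction medium, exposed 48 h in duplicate to 8 half-log concentrations up to 100 uM in 0.5% DMSO. IGF1 mRNA by Fluidigm qRT-PCR, normalised to ACTB, GAPDH and POLR2A.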

Read-out in assay [12]: Intercellular Adhesion Molecule 1 (ICAM1), ICAM1 (gene 3383)
Description: LTEA_HepaRG_ICAM1: Life Technologies and Expression Analysis (LTEA) Assay for Intercellular Adhesion Molecule 1 (ICAM1) using HepaRG (AID 2283507). An outline of the steps:
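Differentiated HepaRG cells in serum-free induction medium were exposed in duplicate for 48 h to eight half-log concentrations up to 100 uM in 0.5% DMSO. Transcript levels were measured by qRT-PCR normalized to ACTB, GAPDH and POLR2A; bidirectional fits relative to DMSO.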

Read-out in assay [13]: Insulin-like growth factor-binding protein 1 (IGFBP1), IGFBP1 (gene 3484)
The assay can be described thus: LTEA_HepaRG_IGFBP1: Life Technologies and Expression Analysis (LTEA) Assay for Insulin-like growth factor-binding protein 1 (IGFBP1) using HepaRG (AID 2283508). An outline of the steps:
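Differentiated human HepaRG cells in serum-free induction medium were exposed in duplicate for 48 h to eight concentrations, top 100 uM with half-log dilutions, in 0.5% DMSO. Transcript levels came from qRT-PCR normalised to ACTB, GAPDH and POLR2A, fitted bidirectionally against DMSO.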

Read-out in assay [14]: Interleukin 6 (IL6), IL6 (gene 3569)
Description: LTEA_HepaRG_IL6: Life Technologies and Expression Analysis (LTEA) Assay for Interleukin 6 (IL6) using HepaRG (AID 2283509). An outline of the steps:
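Differentiated human HepaRG cells, plated 48 h then switched to serum-free induction medium, were exposed in duplicate for 48 h to eight half-log concentrations up to 100 uM in 0.5% DMSO. IL6 mRNA measured by qRT-PCR, normalized to ACTB/GAPDH/POLR2A.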

Read-out in assay [15]: Interleukin 6 Receptor (IL6R), IL6R (gene 3570)
Description: LTEA_HepaRG_IL6R: Life Technologies and Expression Analysis (LTEA) Assay for Interleukin 6 Receptor (IL6R) using HepaRG (AID 2283510). An outline of the steps: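 Differentiated HepaRG cells, plated 48 h, then exposed in duplicate for 48 h in serum-free induction medium to 8 half-log concentrations (top 100 uM, 0.5% DMSO). IL6R mRNA measured by TaqMan qRT-PCR, normalized to ACTB/GAPDH/POLR2A; bidirectional fit vs DMSO.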

Read-out in assay [16]: Potassium channel subfamily K member 1 (KCNK1), KCNK1 (gene 3775)
The assay can be described thus: LTEA_HepaRG_KCNK1: Life Technologies and Expression Analysis (LTEA) Assay for Potassium channel subfamily K member 1 (KCNK1) using HepaRG (AID 2283511). An outline of the steps: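 Differentiated human HepaRG cells in serum-free induction medium were exposed in duplicate for 48 h to 8 half-log concentrations up to 100 uM in 0.5% DMSO. KCNK1 mRNA was measured by TaqMan qRT-PCR, normalized to ACTB, GAPDH and POLR2A, and fitted bidirectionally versus DMSO.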

Read-out in assay [17]: Keratin 19 (KRT19), KRT19 (gene 3880)
Description: LTEA_HepaRG_KRT19: Life Technologies and Expression Analysis (LTEA) Assay for Keratin 19 (KRT19) using HepaRG (AID 2283512). An outline of the steps: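 Differentiated human HepaRG cells, plated 48 h, were exposed in duplicate for 48 h in serum-free induction medium to eight half-log concentrations up to 100 uM in 0.5% DMSO. KRT19 mRNA was quantified by qRT-PCR, normalized to ACTB, GAPDH and POLR2A, and fitted bidirectionally versus DMSO.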

Read-out in assay [18]: JUN Transcription Factor, JUN (gene 3725)
The assay can be described thus: LTEA_HepaRG_JUN: Life Technologies and Expression Analysis (LTEA) Assay for JUN Transcription Factor using HepaRG (AID 2283513). An outline of the steps:
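HepaRG cells, 48 h post-plating, exposed 48 h in serum-free induction medium to 8-point half-log series (top 100 uM, 0.5% DMSO), duplicate; mRNA by qRT-PCR (TaqMan, Fluidigm), normalized to ACTB/GAPDH/POLR2A; bidirectional fit vs DMSO.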

Read-out in assay [19]: Lipoprotein lipase (LPL), LPL (gene 4023)
Description: LTEA_HepaRG_LPL: Life Technologies and Expression Analysis (LTEA) Assay for Lipoprotein lipase (LPL) using HepaRG (AID 2283515). An outline of the steps: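 Differentiated human HepaRG cells in serum-free induction medium were exposed in duplicate for 48 h to eight half-log concentrations (top 100 uM) in 0.5% DMSO. LPL mRNA was quantified by TaqMan qRT-PCR, normalized to ACTB, GAPDH and POLR2A.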

Read-out in assay [20]: Lipase C (LIPC), LIPC (gene 3990)
The assay can be described thus: LTEA_HepaRG_LIPC: Life Technologies and Expression Analysis (LTEA) Assay for Lipase C (LIPC) using HepaRG (AID 2283514). An outline of the steps:
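Differentiated human HepaRG cells in serum-free induction medium were exposed in duplicate for 48 h to eight concentrations (top 100 uM, half-log steps, 0.5% DMSO). LIPC mRNA was quantified by TaqMan qRT-PCR, normalized to ACTB, GAPDH and POLR2A, with bidirectional fitting versus DMSO.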

Hypoxia-inducible factor 1-alpha (Homo sapiens), sequence (Q16665 whole entry, looked up): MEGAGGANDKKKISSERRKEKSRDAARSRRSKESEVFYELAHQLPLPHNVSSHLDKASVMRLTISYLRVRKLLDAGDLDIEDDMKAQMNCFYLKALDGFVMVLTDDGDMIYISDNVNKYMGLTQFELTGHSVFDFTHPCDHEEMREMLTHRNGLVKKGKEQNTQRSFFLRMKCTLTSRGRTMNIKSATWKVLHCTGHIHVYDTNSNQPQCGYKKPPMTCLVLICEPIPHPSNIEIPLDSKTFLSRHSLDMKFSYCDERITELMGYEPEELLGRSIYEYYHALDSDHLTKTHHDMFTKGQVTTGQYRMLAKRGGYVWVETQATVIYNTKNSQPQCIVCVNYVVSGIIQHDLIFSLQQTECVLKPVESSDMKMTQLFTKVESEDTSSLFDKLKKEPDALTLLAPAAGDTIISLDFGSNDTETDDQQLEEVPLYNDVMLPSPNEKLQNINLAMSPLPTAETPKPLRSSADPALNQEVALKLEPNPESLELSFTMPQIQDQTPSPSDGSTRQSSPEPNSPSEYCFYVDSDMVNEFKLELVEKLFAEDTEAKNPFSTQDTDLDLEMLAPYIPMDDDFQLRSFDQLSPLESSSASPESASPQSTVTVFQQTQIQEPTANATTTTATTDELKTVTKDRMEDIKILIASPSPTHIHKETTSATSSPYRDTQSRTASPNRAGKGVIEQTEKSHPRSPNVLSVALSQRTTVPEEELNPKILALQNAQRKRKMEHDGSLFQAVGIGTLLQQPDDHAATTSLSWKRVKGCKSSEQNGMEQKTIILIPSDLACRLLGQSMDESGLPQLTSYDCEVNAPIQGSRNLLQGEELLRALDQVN

For the compound `CCc1cccc(C)c1N(C(=O)CCl)C(C)COC` (configuration not stated), the compound was classed as inactive in [1], in assay [3], in assay [4], in assay [5], in assay [6] and in assay [7]. Further, the call in [8], in [9], in assay [10], in assay [12], in assay [13] and in assay [14] was inactive. Besides, the call in [15], in [16], in [17], in [18] and in assay [19] was inactive. Besides, the AC50 was 18 µM (active) in [2] and 50 µM (active) in assay [11].

Turning to `CCOP(=S)(OCC)Oc1cc(C)nc(C(C)C)n1`, the call in assay [1], in assay [2], in assay [3], in assay [4], in assay [5] and in assay [7] was inactive. Moreover, the compound was classed as inactive in assay [8], in assay [9], in assay [10], in [12], in [14] and in assay [15]. Also, the outcome in assay [16], in assay [17], in assay [18], in [20] and in [19] was inactive. The half-maximal activity concentration (AC50) in assay [11] is 27.3 µM (active); in [13], 19 µM (active).

Regarding `C[N+]1(C)CCCCC1`, the compound was classed as inactive in assay [1], in assay [2], in assay [3], in assay [4], in assay [5] and in assay [7]. Also, the compound was classed as inactive in assay [8], in [9], in [10], in [11], in assay [12] and in [13]. The call in assay [14], in assay [15], in assay [16], in assay [17], in [18] and in assay [20] was inactive. Besides, in assay [19], the result was inactive.
